Measurements reported in PubChem BioAssay.
Calls of active or inactive are those of the source.

Columns and labels:
[1] = binders of probe aFSTL3 on microarray, primary screen, stem cell growth factor project, biochemical, small-molecule microarray, fluorescence 635/667 (AID 1064); details: higher = more signal;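 further: measures binding of the biotinylated anti-FSTL3 antibody to printed compounds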
[2] = binders from COS7 lysate, DM2A8 probe, primary screen, torsin A project, cell lysate, small-molecule microarray, fluorescence 635/667 (AID 1065); details: higher = more signal, COS7 lysate expressing mutant human TOR1A
[3] = binders of probe aFGF2 on microarray, primary screen, stem cell growth factor project, biochemical, small-molecule microarray, fluorescence 635/667 (AID 1067); details: higher = more signal;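 further: measures binding of biotinylated aFGF2 protein to printed compounds on slides; z-score merges feature fluorescence and signal-to-noise across triplicate slides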
[4] = binders of probe aFGF10 on microarray, primary screen, stem cell growth factor project, biochemical, small-molecule microarray, fluorescence 635/667 (AID 1071); details: higher = more signal;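 further: score merges 667 nm spot intensity and signal to noise from triplicate slides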
[5] = target: Neurogenic locus notch homolog protein 2 (Homo sapiens) (UniProt Q04721); assay: Notch2 binders on small-molecule microarrays, primary screen, biochemical, small-molecule microarray, 635 nm fluorescence, stem cell growth factors (AID 1073); details: Notch2 binding, higher = more signal
[6] = target: Pro-neuregulin-1, membrane-bound isoform (Homo sapiens) (UniProt Q02297); assay: NRG1 binders on small-molecule microarrays, primary screen, psychiatric disease protein project, biochemical, small-molecule microarray, fluorescence 635/667 (AID 1075); details: NRG1 binding, 635 nm fluorescence, higher = more signal;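 further: score combines 667 nm spot fluorescence with signal to noise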
[7] = system: Neuregulin-1 EGF-like domain; assay: binders of neuregulin-1 EGF-like domain, primary screen, biochemical, small-molecule microarray, 635 nm fluorescence (AID 1081); details: small-molecule microarray binding, higher = more signal;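 further: binding of the protein to compounds printed on small-molecule microarray slides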
[8] = FRG1 promoter luciferase signal modulators, primary screen, FRG1 inhibition for FSHD, cell-based, C2C12 myotubes, firefly/Renilla luciferase, luminescence (AID 1084); details: higher = more signal, called active from +8 up or from −8 down
[9] = binders of probe aFST on microarray, primary screen, stem cell growth factor project, biochemical, small-molecule microarray, fluorescence 635/667 (AID 1086); details: higher = more signal;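 further: score merges 667 nm fluorescence with signal-to-noise of each printed compound spot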
[10] = binders of probe aHhip on microarray, primary screen, stem cell growth factor project, biochemical, small-molecule microarray, fluorescence 635/667 (AID 1087); details: higher = more signal;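 further: score merges spot fluorescence at 667nm with spot signal to noise ratio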
[11] = system: PRMT1 (protein arginine N-methyltransferase 1); assay: PRMT1 binders on small-molecule microarrays, primary screen, biochemical, small-molecule microarray, 635 nm fluorescence (AID 1088); details: small-molecule microarray binding, higher = more signal;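 further: binding of Prmt1 protein to compounds spotted on small-molecule microarray slides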
[12] = yeast growth modulation, basal conditions, primary screen, YJM789 clinical isolate, OD600, 24 h (AID 1089);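 further: growth of clinical yeast isolate S. cerevisiae YJM 789 seeded 1000 cells per well; test concentration not given here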; details: S. cerevisiae YJM789 growth, higher = more signal, called active from +8 up or from −8 down
[13] = fission yeast growth modulation, primary screen, strain 972, OD600, 24 h, no modulator (AID 1090);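 further: basal condition with compound alone and no growth modifier present; test concentration not given here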; details: S. pombe 972 growth, higher = more signal, called active from +8 up or from −8 down
[14] = S. cerevisiae growth modulation with rapamycin, primary screen, strain BY4716, OD600, 96 h (AID 1091); details: higher = more signal, called active from +8 up or from −8 down; further: test concentration not given here
[15] = target: Torsin-1A-interacting protein 2 (Homo sapiens) (UniProt Q8NFQ8); assay: LULL1 binders on small-molecule microarray, primary screen, cell lysate, human LULL1 lysate, 635/667 nm fluorescence (AID 1092); details: hLULL1 lysate binding, 635 nm fluorescence, higher = more signal;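 further: probe is lysate of COS7 cells overexpressing human LULL1; score merges per-feature 667 nm fluorescence with signal-to-noise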
[16] = E. coli growth modulation, two-sided OD650, primary screen, E. coli filamentation project, strain DRC41, 24 h (AID 1093); details: OD650, 24 h, higher = more signal, called active from +8 up or from −8 down;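 further: MC1000 strain lacking acrAB efflux and sulA so SOS filamentation is blocked; test concentration not given here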
[17] = small-molecule microarray binders of probe aLefty2, primary screen, biochemical, biotinylated probe, 635/667 nm fluorescence (AID 1094); details: higher = more signal;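 further: score merges spot fluorescence near 667 nm with spot signal-to-noise ratio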
[18] = system: Noggin (protein binding on small-molecule microarray); assay: Noggin binders on small-molecule microarray, primary screen, biochemical, 635/667 nm fluorescence (AID 1095); details: 635 nm fluorescence, higher = more signal;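 further: score merges 667 nm feature fluorescence with signal to noise over triplicate slides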
[19] = target: Neurogenic locus notch homolog protein 3 (Homo sapiens) (UniProt Q9UM47); assay: NOTCH3 binders on small-molecule microarray, primary screen, biochemical, 635/667 nm fluorescence (AID 1096); details: NOTCH3 binding, 635 nm fluorescence, higher = more signal
[20] = small-molecule microarray binders of probe aEGFR, primary screen, biochemical, biotinylated probe, 635/667 nm fluorescence (AID 1097); details: higher = more signal;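 further: probe is a biotinylated anti-EGFR antibody binding compounds printed on slides; score combines fluorescence near 667 nm and signal to noise of each spot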

Chain of Neurogenic locus notch homolog protein 3 (Homo sapiens) (Q9UM47 whole entry, looked up): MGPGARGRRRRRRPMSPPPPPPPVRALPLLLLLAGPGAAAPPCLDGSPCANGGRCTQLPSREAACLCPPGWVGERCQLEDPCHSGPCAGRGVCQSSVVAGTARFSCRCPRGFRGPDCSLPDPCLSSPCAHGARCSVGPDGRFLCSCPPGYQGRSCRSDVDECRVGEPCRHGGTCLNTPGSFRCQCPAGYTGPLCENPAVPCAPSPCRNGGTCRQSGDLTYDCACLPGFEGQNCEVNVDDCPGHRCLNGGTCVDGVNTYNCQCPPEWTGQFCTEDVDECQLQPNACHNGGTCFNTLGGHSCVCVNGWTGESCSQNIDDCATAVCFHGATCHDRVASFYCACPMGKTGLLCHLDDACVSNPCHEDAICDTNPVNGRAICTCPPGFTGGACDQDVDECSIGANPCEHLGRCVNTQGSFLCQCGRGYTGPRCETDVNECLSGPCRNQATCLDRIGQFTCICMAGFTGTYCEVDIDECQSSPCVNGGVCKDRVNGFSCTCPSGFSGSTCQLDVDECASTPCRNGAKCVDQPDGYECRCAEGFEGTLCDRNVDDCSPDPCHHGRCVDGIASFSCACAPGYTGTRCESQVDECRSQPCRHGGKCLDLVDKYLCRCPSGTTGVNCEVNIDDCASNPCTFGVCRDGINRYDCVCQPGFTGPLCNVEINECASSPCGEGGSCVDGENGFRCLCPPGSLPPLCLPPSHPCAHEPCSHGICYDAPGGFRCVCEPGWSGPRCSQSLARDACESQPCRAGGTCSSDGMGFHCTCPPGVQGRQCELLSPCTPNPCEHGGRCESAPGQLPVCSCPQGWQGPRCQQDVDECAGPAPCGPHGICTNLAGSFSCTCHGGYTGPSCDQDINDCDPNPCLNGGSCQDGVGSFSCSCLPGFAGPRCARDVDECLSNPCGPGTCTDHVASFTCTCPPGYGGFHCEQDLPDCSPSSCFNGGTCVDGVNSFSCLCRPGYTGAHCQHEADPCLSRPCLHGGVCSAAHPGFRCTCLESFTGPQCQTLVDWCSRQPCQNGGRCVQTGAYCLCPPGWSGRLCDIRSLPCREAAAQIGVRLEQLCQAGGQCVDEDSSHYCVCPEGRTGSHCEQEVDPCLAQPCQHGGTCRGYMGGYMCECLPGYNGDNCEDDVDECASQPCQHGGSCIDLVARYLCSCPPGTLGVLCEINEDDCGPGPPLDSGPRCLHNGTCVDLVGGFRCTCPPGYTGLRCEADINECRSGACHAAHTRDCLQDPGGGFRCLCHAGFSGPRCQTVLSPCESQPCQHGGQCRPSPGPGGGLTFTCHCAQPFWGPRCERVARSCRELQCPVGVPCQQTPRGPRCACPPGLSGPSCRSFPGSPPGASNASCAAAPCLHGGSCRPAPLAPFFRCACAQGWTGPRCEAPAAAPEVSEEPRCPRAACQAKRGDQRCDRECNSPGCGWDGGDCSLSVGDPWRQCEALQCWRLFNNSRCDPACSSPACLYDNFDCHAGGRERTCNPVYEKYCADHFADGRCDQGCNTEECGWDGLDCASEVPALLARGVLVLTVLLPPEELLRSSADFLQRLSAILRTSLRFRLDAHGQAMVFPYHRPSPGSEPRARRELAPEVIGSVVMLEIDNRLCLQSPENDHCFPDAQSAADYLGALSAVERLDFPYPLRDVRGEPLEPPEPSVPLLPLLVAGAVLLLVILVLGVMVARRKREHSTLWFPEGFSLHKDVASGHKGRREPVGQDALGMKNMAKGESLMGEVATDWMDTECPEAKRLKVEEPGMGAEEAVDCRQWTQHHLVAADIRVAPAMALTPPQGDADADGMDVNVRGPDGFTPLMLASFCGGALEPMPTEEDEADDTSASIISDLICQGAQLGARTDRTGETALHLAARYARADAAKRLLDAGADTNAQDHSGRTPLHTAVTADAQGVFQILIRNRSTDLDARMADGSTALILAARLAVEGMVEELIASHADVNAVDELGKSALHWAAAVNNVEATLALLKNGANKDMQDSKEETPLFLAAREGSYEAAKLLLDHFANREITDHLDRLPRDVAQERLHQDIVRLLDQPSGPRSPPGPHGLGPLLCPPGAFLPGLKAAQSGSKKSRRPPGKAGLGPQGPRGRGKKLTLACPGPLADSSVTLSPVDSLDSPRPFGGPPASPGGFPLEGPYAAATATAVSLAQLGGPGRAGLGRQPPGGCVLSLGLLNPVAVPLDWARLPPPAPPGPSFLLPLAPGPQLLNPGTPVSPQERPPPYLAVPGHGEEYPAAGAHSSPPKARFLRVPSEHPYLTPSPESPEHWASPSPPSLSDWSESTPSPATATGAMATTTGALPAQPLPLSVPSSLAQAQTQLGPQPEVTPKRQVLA
Chain of Neurogenic locus notch homolog protein 2 (Homo sapiens) (Q04721 whole entry, looked up, canonical isoform): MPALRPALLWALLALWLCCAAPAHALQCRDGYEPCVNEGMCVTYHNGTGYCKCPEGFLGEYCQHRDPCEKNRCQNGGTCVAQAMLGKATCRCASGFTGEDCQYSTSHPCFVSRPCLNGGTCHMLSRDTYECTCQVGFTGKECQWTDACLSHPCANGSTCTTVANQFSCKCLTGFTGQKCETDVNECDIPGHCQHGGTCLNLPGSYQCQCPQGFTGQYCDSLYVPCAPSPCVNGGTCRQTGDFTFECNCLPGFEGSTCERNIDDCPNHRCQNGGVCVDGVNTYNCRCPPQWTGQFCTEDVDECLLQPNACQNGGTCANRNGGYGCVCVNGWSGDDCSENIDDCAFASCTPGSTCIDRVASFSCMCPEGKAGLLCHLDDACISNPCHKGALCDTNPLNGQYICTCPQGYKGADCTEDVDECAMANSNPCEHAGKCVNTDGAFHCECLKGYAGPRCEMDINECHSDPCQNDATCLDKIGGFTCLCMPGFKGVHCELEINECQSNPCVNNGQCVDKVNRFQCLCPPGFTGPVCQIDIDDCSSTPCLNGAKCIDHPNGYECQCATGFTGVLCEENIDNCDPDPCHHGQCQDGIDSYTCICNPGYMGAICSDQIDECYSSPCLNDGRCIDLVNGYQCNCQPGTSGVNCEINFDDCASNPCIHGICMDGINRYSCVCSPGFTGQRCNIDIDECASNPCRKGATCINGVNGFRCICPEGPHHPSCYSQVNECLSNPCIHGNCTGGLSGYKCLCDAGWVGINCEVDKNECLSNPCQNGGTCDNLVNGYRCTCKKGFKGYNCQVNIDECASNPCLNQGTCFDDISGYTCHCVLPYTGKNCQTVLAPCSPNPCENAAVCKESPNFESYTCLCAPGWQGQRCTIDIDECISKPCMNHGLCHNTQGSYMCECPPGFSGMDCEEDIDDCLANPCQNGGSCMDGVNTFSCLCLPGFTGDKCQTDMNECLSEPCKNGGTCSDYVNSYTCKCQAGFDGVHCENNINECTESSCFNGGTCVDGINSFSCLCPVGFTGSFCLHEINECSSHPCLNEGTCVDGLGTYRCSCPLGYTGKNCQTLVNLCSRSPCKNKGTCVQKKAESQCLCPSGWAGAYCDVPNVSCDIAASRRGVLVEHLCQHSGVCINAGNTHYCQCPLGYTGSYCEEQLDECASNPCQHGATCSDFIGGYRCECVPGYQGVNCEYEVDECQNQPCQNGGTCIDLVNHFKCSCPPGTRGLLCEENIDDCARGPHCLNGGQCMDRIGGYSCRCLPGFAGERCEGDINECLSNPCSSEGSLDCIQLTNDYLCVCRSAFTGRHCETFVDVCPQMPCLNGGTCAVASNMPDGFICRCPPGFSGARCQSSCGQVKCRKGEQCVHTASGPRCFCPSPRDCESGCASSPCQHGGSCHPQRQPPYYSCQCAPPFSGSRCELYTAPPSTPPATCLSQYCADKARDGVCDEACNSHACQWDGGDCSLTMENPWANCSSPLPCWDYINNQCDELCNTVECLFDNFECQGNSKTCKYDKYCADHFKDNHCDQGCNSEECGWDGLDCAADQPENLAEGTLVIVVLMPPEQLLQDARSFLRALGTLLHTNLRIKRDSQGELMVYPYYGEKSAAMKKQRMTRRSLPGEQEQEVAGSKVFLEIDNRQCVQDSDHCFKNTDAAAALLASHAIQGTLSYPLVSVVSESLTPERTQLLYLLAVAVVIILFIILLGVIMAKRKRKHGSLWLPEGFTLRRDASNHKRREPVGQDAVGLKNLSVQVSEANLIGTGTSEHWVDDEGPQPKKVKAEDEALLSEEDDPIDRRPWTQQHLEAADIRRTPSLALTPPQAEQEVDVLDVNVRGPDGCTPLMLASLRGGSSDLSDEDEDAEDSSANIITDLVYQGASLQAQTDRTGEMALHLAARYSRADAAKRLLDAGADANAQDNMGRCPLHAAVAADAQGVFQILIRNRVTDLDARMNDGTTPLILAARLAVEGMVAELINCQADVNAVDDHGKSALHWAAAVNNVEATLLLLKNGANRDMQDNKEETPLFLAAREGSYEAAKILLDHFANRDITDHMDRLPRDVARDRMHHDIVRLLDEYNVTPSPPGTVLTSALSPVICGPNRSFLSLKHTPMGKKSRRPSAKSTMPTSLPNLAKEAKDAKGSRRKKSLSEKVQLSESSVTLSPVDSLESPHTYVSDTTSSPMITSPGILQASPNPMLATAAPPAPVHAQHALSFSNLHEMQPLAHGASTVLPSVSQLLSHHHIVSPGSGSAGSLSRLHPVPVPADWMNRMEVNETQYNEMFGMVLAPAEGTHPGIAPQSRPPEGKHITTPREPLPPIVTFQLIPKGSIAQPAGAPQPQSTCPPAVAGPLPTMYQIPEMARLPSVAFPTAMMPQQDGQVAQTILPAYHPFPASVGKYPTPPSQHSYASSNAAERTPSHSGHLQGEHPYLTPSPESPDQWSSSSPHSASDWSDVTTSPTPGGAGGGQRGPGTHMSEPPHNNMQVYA

Compound	composite z-score [1]	composite z-score [2]	composite z-score [3]	composite z-score [4]	composite z-score [5]	composite z-score [6]	composite z-score [7]	z-score [8]	composite z-score [9]	composite z-score [10]	composite z-score [11]	z-score [12]	z-score [13]	z-score [14]	composite z-score [15]	z-score [16]	composite z-score [17]	composite z-score [18]	composite z-score [19]	composite z-score [20]
C=CCOC(=O)[C@@H]1[C@H]2C(=O)O[C@H](c3ccccc3)[C@H](c3ccccc3)N2[C@H](c2ccc(OCCOC(=O)[C@@H]3C[C@@H]4C(=O)NCC(=O)N4[C@@H]3c3ccc(O)cc3)cc2)[C@@]12C(=O)Nc1ccc(I)cc12	-0.415	0.778	0.0428	0.371	0.364	1.04	1.26	1.12 (inactive)	0.0347	-0.0391	1.55	0.218 (inactive)	0.985 (inactive)	2.85 (inactive)	2.54	0.5 (inactive)	-0.171	1.58	0.859	-0.154
COC(=O)[C@@]1(Cc2ccc(OC)cc2)[C@H]2c3cc(C(=O)N(C)C)n(CCc4ccccn4)c3C[C@H]2CN1C(=O)c1ccccc1	1.63	-0.0525	0.638	0.402	1.61	0.428	1.05	0.845 (inactive)	1.38	0.47	-0.663	0.735 (inactive)	1.55 (inactive)	2.81 (inactive)	2.5	-0.901 (inactive)	1.09	-0.307	0.0532	0.865
C=C(COC)/C(=C/C[C@@H](OC(C)=O)c1ccc(OCCO)cc1)c1cnc2ccccc2c1	-0.123	0.093	0.0059	0.647	0.912	0.521	0.957	-0.265 (inactive)	0.253	0.0413	1.19	-0.938 (inactive)	-1.5 (inactive)	-1.05 (inactive)	0.014	2.33 (inactive)	-0.0998	1.89	1.08	-0.067
Cc1ccc(S[C@]2(C(=O)NC3CC3)CC(=O)N(Cc3ccccc3)[C@@H]2c2ccc(CO)cc2I)cc1	0.433	-0.703	-0.146	0.333	-0.823	1.23	0.966	-2.74 (inactive)	-0.73	-0.0047	1.23	0.0136 (inactive)	-3.59 (inactive)	0.0377 (inactive)	2.35	0.45 (inactive)	-0.012	-0.809	-0.738	-0.286
CN1C(=O)C2C=CC(C(O)C3CC=CCC3)N(N(c3ccccc3)c3ccccc3)C2C1=O (stereo not given)	0.677	-0.0811	0.0247	-0.0455	0.172	-0.282	0.33	-0.654 (inactive)	0.408	-0.137	-1.73	0.607 (inactive)	1.7 (inactive)	1.01 (inactive)	-0.0863	-0.843 (inactive)	0.639	-0.264	0.0898	-0.0823
C=C(/C(=C/C[C@H](OC(C)=O)c1ccccc1OCCO)c1cnc2ccccc2c1)C(C)C	0.168	0.126	-0.0419	0.324	0.775	0.586	0.87	-0.607 (inactive)	0.0254	0.0274	0.491	0.0556 (inactive)	-0.0759 (inactive)	1.11 (inactive)	1.85	-0.0733 (inactive)	-0.0251	1.24	0.909	-0.044
O=C(OCc1ccccc1)C1=CCC2c3[nH]c4ccccc4c3C(=O)C1N2S(=O)(=O)c1ccccc1[N+](=O)[O-] (stereo not given)	-0.154	-0.0749	0.105	0.982	1.7	1.65	1.19	-4.32 (inactive)	0.627	0.0759	1.52	0.802 (inactive)	1.1 (inactive)	7.14 (inactive)	3.57	-0.639 (inactive)	0.0673	0.614	1.03	-0.112
CC1(C)[C@@H]2CC(C(O)C3C=CC4C(=O)N(c5ccccc5)C(=O)C4N3Nc3ccc([N+](=O)[O-])cc3)=C[C@H]1C2 (stereo not given in full)	-0.204	0.325	-0.0834	0.873	1.7	1.88	1.2	-1.08 (inactive)	0.352	-0.0852	1.55	-0.0209 (inactive)	0.287 (inactive)	2.09 (inactive)	3.71	-0.692 (inactive)	0.109	0.375	1.03	0.184
CCS[C@H]1[C@@H](C(=O)O)[C@H](c2ccc(C)cc2)N(S(=O)(=O)c2ccc(C)cc2)[C@@H]1CC	-0.21	-0.0564	0.0288	1.1	1.36	1.84	1.36	-3.15 (inactive)	1.56	0.201	0.811	-0.406 (inactive)	0.588 (inactive)	-0.0003 (inactive)	3.26	0.401 (inactive)	0.105	-0.0193	1.11	-0.0563
